Assay [1] has as its target Bile acid receptor (Homo sapiens) (UniProt Q96RI1). Nature of the assay: qHTS assay for small molecule antagonists of farnesoid X receptor signaling (AID 588526; calls by dose curve; note: % is set by controls: 0 for no effect and ±100 for the full control effect). The method, boiled down: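 Concentration-response titrations were fitted to the Hill equation for half-maximal inhibition and maximal response, with data normalised to 50 uM chenodeoxycholic acid and DMSO control wells. Cells: FXR-UAS-bla HEK293T, dialyzed FBS.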
A general note: qHTS replaces the single test concentration by a dilution series.

Assay [2] deals with Glucocorticoid receptor (Homo sapiens) (UniProt P04150). Nature of the assay: qHTS assay for small molecule agonists of glucocorticoid receptor signaling (AID 588532; active = well fitted curve in the direction sought with a large enough effect in the signal ratio, with a control signal flat; the % refers to the signal ratio;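 note: 100% = dexamethasone at 0.1 µM and 0% = DMSO only wells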). The conditions noted are these: HeLa MMTV-bla, beta-lactamase ratio, agonist, 18 h; stronger effect = higher value; percent of dexamethasone control, DMSO zero. A digest of the protocol: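 Titration series, up to 92 uM, applied to GRE-bla HeLa cells for 18 h at 37 C. Detection by CCF4 FRET substrate after 2 h at RT.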

Assay [3] in a line: qHTS assay for small molecule antagonists of peroxisome proliferator-activated receptor delta signaling (AID 588535).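 Note: cells co-treated with a PPAR-delta agonist as stimulator during compound exposure.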 The conditions noted are these: HEK293T PPARd-UAS-bla, beta-lactamase FRET ratio, 18 h; 460 nm channel. A digest of the protocol:
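Inhibition of PPAR-delta response element-driven beta-lactamase expression is measured in HEK293T cells exposed to a compound titration series for 18 hrs at 37 C. Half-maximal inhibition comes from Hill equation fitting.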

Assay [4] has as its target Peroxisome proliferator-activated receptor gamma (Homo sapiens) (UniProt P37231). In words: qHTS assay for small molecule antagonists of peroxisome proliferator-activated receptor gamma signaling (AID 588537; active = well fitted inhibition curve with a large enough effect in the signal ratio, with a control signal flat, not every such curve was filed as active; the % refers to the signal ratio;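 note: reporter cells co-stimulated with 50 nM rosiglitazone agonist during compound treatment; % of control where 0% means no effect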). A digest of the protocol: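 Compounds are tested as concentration series for inhibition of rosiglitazone-driven (50 nM) reporter expression in GeneBLAzer PPAR-gamma-UAS-bla HEK293 cells. After 16 h at 37 C, CCF4 substrate is added for 2 h at room temperature and blue/green fluorescence is measured.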

Assay [5] is described as follows: qHTS assay for small molecule agonists of retinoid X receptor alpha signaling (AID 588544). The note with it: HEK293T RXRa-UAS-bla, beta-lactamase reporter, 18 h; 530 nm emission.
Assay [6] concerns the target Thyroid hormone receptor beta (Homo sapiens) (UniProt P10828). Nature of the assay: qHTS assay for small molecule agonists of thyroid hormone receptor beta signaling (AID 588545; calls by dose curve;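 note: 0% = DMSO only and 100% = 10 nM T3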). The method, boiled down: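 Stimulation of a TR-driven beta-lactamase reporter was quantified in GripTite HEK 293 cells. Compound series ran for 18 hrs; curves were normalized to T3 and DMSO controls and fitted to yield EC50.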

The target is the same in assay [7]. In words: qHTS assay for small molecule antagonists of thyroid hormone receptor beta signaling (AID 588547; active = well fitted inhibition curve with a large enough effect in the signal ratio, with a control signal flat, not every such curve was filed as active; the % refers to the signal ratio;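 note: cells stimulated with 0.4 nM T3 agonist during compound exposure; series mostly up to about 77 µM; % is set by controls: 0 for no effect and ±100 for the full control effect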). The note with it: TR-UAS-bla HEK293, beta-lactamase ratio, antagonist mode, 18 h. The method, boiled down:
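TR-UAS-bla GripTite HEK293 cells in 2% charcoal/dextran FBS medium were preincubated 4 h at 37 C, given compound (0.59 nM to 92 uM) plus 0.4 nM T3 (final) for 18 h, then CCF4 for 2 h at RT; Hill fit gave IC50.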

In assay [8] the target is Estrogen receptor (Homo sapiens) (UniProt P03372). Nature of the assay: qHTS assay for small molecule antagonists of estrogen receptor alpha signaling (AID 588513; active = well fitted curve in the direction sought with a large enough effect in the signal ratio, with a control signal flat, not every such curve was filed as active; the % refers to the signal ratio; note: % is set by controls: 0 for no effect and ±100 for the full control effect). The method, boiled down: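 Fluorescence from CCF4 substrate after 2 h at room temperature gave reporter activity; cells had been exposed to compound and 0.5nM 17-beta-estradiol for 18 h at 37 C. Hill-equation fitting yielded IC50 and maximal response.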
Sequence of Estrogen receptor (Homo sapiens) (P03372 whole entry, looked up): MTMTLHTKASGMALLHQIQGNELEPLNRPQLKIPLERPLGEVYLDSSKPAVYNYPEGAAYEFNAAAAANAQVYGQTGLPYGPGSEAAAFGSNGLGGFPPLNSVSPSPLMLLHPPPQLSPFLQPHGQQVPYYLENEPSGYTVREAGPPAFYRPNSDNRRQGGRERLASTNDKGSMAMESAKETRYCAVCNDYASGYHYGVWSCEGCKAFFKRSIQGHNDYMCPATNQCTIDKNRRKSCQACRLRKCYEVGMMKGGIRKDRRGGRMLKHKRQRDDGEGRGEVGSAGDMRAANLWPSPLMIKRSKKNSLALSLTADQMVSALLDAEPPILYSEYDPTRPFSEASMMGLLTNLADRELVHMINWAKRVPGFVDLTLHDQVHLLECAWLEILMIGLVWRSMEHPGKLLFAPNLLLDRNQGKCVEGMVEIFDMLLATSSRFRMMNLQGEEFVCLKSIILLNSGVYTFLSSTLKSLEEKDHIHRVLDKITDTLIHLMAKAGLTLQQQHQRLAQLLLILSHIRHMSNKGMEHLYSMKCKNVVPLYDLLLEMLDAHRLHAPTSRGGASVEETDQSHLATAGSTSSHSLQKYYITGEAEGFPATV

The target is the same in assay [9]. In words: qHTS assay for small molecule agonists of estrogen receptor alpha signaling (AID 588514; calls by dose curve;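 note: 0% = vehicle only and 100% = reference agonist; nearly all actives have a fitted effect of over 70% in size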). The method, boiled down:
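EC50 and efficacy came from Hill fits of beta-lactamase reporter signal (CCF4 dye, 2 h at room temperature) scaled between DMSO and 20 nM 17-beta-estradiol. Agonist mode: HEK293 ER-alpha-UAS-bla cells in charcoal/dextran-stripped serum medium, 18 h compound exposure at 37 C.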

The target in assay [10] is Glucocorticoid receptor (Homo sapiens) (UniProt P04150). Nature of the assay: qHTS assay for small molecule antagonists of glucocorticoid receptor signaling (AID 588533; active = well fitted inhibition curve with a large enough effect in the signal ratio, with a control signal flat, not every such curve was filed as active; the % refers to the signal ratio;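 note: cells stimulated with 2 nM dexamethasone as agonist; % is set by controls: 0 for no effect and ±100 for the full control effect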). A digest of the protocol: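 Antagonist-mode qHTS: compound titrations added to GRE-bla HeLa cells, then dexamethasone 2 nM final; 18 h, 37 C. CCF4 FRET fluorescence normalized to dexamethasone and DMSO; IC50 from Hill fit.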

Assay [11] deals with Peroxisome proliferator-activated receptor gamma (Homo sapiens) (UniProt P37231). In words: qHTS assay for small molecule agonists of peroxisome proliferator-activated receptor gamma signaling (AID 588536; active = well fitted curve in the direction sought with a large enough effect in the signal ratio, with a control signal flat, not every such curve was filed as active; the % refers to the signal ratio;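 note: 0% = DMSO basal wells and 100% = rosiglitazone at 2 µM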). A digest of the protocol: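 Compound treatment: 16 h, 37 C, HEK293 GeneBLAzer cells. Detection: CCF4, 2 h RT. Values: Hill-fit EC50, efficacy as % of 2 uM rosiglitazone.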
Sequence of Peroxisome proliferator-activated receptor gamma (Homo sapiens) (P37231 whole entry, looked up): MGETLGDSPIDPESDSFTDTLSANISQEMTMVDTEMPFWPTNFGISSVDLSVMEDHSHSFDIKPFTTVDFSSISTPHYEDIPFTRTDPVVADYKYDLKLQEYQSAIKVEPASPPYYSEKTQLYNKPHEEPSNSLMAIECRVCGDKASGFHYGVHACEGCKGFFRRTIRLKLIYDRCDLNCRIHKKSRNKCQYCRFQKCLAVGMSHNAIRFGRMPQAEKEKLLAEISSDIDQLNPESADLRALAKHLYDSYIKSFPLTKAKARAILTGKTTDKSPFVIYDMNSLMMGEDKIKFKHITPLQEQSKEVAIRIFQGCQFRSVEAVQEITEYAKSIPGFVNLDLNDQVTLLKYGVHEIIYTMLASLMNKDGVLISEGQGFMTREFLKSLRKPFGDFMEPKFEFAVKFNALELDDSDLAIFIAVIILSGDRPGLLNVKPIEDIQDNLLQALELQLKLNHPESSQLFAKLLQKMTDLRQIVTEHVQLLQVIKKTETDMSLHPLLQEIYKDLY

Assay [12] is described as follows: qHTS assay for small molecule antagonists of retinoid X receptor alpha signaling (AID 588546; active = well fitted inhibition curve with a large enough effect in the signal ratio, with a control signal flat, not every such curve was filed as active; the % refers to the signal ratio). The note with it: HEK293T RXRa-UAS-bla, beta-lactamase ratio, antagonist mode; measured here: W530 green channel, cytotoxicity proxy. The method, boiled down:
(§1)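 Beta-lactamase reporter inhibition, read as CCF4 fluorescence ratio (ex 405, em 460/530 nm) after 2 h at RT. HEK293T UAS-bla cells, 2500/well, were stimulated with 9-cis-RA at 500 or 100 nM final alongside test compound for 18 h at 37 C.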

Assay [13] concerns the target Retinoic acid receptor RXR-alpha (Homo sapiens) (UniProt P19793). Described as above. The note with it: HEK293T RXRa-UAS-bla, beta-lactamase ratio, antagonist mode. The method, boiled down:
as §1

Assay [14] has as its target Voltage-gated inwardly rectifying potassium channel KCNH2 (Homo sapiens) (UniProt Q12809). In words: qHTS Assay for Small Molecule Inhibitors of the Human hERG Channel Activity (AID 588834).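 Note: top concentration of the series differs between compounds; % is set by controls: 0 for no effect and ±100 for the full control effect; lower thallium flux fluorescence means stronger hERG block; nearly all actives have a fitted effect of over 50% in size.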 The method, boiled down:
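Step 1: BacMam hERG transduction of U2OS, 4 hrs RT. Step 2: overnight 37 °C, plate 2000 cells/well, 4 hr. Step 3: FluxOR load, compound 10 min, stimulate, read fluorescence.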

For assay [15], the target named is Luciferin 4-monooxygenase (Photinus pyralis) (UniProt P08659). Nature of the assay: Biochemical firefly luciferase enzyme assay for NPC (AID 624030).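 Note: purified P. pyralis luciferase at 10 nM with luciferin and ATP substrate; series mostly up to about 59 µM; 0% = DMSO and -100% = full luciferase inhibition by PTC124 control; nearly all actives have a fitted effect of over 70% in size.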 The method, boiled down:
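Counter-screen for direct inhibition of the luciferase enzyme by approved-drug library compounds, run at 10 nM enzyme in 50 mM Tris acetate (final). Luminescence was read within 5 min of enzyme-buffer addition and normalized to PTC124 versus DMSO (0%).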

For assay [16], the target named is Androgen receptor (Homo sapiens) (UniProt P10275). In words: qHTS assay for small molecule agonists of androgen receptor signaling (AID 588515; active = well fitted curve in the direction sought with a large enough effect in the signal ratio, with a control signal flat; the % refers to the signal ratio; note: % is set by controls: 0 for no effect and ±100 for the full control effect). The conditions noted are these: AR-UAS-bla HEK293, beta-lactamase ratio, agonist 16 h; stronger effect = higher value. A digest of the protocol:
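Stimulation of an AR-responsive β-lactamase reporter in GripTite HEK293 cells was measured after 16 h compound exposure at 37 °C, via CCF4 fluorescence after 2 h RT. EC50 from Hill fits, normalized to R1881 at 30 nM.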

Assay [17] has the same target. In words: qHTS assay for small molecule antagonists of androgen receptor signaling (AID 588516; active = well fitted curve in the direction sought with a large enough effect in the signal ratio, with a control signal flat, not every such curve was filed as active; the % refers to the signal ratio; note: % is set by controls: 0 for no effect and ±100 for the full control effect). The method, boiled down:
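Cells were plated and incubated 5 h, compounds added in titration, then R1881 (10 nM final) as agonist. After 16 h at 37 C, CCF4 substrate was loaded for 2 h at room temperature and fluorescence measured.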

For assay [18], the target named is Vitamin D3 receptor (Homo sapiens) (UniProt P11473). Nature of the assay: qHTS assay for small molecule antagonists of vitamin D receptor signaling (AID 588541; calls by dose curve). The method, boiled down:
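VDR-UAS-bla HEK293T cells (2000/well, 2% charcoal-stripped FBS) were treated with titrated compounds plus 1-alpha,25-dihydroxyvitamin D3 (50 nM or 3 nM final) for 16 h at 37 C. CCF4 beta-lactamase fluorescence was read; Hill fits gave IC50.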

For assay [19] the target is unchanged. In words: qHTS assay for small molecule agonists of vitamin D receptor signaling (AID 588543; calls by dose curve;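 note: 0% = DMSO basal and 100% = reference agonist control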). A digest of the protocol:
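Reporter cells (HEK293T, VDR-UAS-bla) were seeded in medium with 2% charcoal-stripped serum and incubated 5 h, then compounds in concentration series were added for 16 h at 37 °C. Stimulation was scaled between DMSO basal and 50 nM 1α,25-dihydroxyvitamin D3.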

Assay [20] is described as follows: qHTS for Inhibitors of the vitamin D receptor (VDR): Hit Validation using a Texas Red Assay (AID 602201). Note: potency is the fitted concentration of half-maximal effect. The conditions noted are these: VDR coregulator binding, Texas Red fluorescence polarization; agonist-bound VDR ligand-binding domain. A digest of the protocol:
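Fluorescence polarization (Ex 595/Em 615 nm) of Texas Red (7 nM) with 1.5 uM VDR-LBD and LG19078 (final concentrations). Compounds were incubated for 2 hours at room temperature.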

SMILES strings stand for the structures. Where “and” joins values, the source holds several entries; their conditions need not be identical. Equal values may be shown once. Records with an inconclusive call do not appear. Calls of active or inactive are those of the source. Unless noted, calls come from the whole dose curve; as a rule, active = well fitted curve in the direction sought with a large enough effect; inconclusive = small, poorly fitted or top-dose-only effect, or another doubt; inactive = no such curve, though single readings can be large; an effect the other way counts as inactive or inconclusive.

Results on 7 compounds are retold here after PubChem BioAssay (NCATS).

Sequence of Vitamin D3 receptor (Homo sapiens) (P11473 whole entry, looked up): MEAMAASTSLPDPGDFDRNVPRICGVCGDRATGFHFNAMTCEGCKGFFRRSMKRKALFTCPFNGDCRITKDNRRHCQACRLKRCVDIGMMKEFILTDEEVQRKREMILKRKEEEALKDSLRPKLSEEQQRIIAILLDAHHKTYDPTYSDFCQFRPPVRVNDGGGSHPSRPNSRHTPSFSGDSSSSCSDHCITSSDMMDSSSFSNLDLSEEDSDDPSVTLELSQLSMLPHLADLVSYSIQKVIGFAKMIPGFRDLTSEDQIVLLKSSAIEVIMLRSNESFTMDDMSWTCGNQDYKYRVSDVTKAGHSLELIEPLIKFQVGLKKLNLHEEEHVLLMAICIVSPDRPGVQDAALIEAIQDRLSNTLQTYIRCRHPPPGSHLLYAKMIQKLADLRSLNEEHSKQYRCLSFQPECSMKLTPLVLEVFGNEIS
Sequence of Luciferin 4-monooxygenase (Photinus pyralis) (P08659 whole entry, looked up): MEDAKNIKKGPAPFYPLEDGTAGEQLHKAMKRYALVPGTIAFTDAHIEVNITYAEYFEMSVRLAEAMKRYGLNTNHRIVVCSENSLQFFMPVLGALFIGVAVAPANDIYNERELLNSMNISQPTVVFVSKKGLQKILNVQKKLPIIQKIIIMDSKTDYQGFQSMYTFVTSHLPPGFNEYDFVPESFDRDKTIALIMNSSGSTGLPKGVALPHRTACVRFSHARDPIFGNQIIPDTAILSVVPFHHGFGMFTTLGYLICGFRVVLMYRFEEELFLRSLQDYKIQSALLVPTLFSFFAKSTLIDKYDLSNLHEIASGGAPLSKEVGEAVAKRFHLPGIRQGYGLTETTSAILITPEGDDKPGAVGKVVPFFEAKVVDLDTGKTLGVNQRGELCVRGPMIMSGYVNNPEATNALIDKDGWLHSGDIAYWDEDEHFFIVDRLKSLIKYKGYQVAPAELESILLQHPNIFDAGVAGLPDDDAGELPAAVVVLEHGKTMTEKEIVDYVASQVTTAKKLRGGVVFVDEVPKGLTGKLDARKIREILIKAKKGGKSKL
Sequence of Androgen receptor (Homo sapiens) (P10275 whole entry, looked up): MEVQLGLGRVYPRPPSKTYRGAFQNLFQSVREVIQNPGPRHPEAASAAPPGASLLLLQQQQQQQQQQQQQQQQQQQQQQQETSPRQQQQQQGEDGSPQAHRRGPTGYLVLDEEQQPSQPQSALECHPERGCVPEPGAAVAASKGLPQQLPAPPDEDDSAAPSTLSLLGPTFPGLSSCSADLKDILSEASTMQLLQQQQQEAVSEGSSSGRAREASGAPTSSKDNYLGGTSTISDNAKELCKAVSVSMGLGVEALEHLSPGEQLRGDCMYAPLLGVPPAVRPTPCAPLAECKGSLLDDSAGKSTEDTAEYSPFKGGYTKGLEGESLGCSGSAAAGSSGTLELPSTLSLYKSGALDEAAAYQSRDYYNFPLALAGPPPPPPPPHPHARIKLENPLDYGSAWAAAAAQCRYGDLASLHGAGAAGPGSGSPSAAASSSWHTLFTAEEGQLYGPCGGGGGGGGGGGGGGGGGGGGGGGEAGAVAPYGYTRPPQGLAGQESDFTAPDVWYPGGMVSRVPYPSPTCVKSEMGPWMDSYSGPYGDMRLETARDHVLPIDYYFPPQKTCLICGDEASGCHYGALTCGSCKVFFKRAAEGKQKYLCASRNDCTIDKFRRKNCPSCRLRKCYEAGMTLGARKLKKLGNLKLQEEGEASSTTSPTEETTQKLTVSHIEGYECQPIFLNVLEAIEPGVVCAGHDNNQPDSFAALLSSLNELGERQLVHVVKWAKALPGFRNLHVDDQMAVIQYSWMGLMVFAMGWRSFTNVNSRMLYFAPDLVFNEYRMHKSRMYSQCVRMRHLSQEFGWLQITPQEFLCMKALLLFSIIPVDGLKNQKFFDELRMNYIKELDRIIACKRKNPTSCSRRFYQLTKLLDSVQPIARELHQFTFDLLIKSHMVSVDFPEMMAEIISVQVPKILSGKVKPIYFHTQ
Sequence of Bile acid receptor (Homo sapiens) (Q96RI1 whole entry, looked up): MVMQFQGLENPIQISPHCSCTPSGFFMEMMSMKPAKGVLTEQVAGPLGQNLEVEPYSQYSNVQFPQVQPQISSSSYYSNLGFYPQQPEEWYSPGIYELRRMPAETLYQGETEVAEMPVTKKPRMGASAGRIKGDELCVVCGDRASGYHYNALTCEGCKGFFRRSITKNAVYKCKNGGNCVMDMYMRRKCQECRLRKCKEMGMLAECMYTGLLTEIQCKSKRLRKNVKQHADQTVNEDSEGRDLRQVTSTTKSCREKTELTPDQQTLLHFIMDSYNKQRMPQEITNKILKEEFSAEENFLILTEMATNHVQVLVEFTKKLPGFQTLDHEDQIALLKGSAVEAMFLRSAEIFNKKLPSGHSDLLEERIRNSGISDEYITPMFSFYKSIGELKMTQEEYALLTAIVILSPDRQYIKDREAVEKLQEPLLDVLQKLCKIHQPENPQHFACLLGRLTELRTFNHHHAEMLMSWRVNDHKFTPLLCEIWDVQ
Sequence of Thyroid hormone receptor beta (Homo sapiens) (P10828 whole entry, looked up): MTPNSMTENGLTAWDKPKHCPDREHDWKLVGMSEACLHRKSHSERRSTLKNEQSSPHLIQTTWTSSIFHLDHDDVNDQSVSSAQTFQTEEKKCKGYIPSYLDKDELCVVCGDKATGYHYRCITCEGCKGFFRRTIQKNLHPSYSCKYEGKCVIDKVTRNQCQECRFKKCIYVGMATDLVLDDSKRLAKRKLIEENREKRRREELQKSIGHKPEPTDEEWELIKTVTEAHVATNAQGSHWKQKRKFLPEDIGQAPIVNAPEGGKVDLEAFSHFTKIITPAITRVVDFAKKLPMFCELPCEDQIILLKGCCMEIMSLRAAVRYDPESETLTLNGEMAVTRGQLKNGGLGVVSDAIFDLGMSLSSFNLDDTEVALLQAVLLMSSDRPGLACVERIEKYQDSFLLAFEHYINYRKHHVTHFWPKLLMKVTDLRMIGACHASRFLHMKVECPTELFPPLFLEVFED
Sequence of Retinoic acid receptor RXR-alpha (Homo sapiens) (P19793 whole entry, looked up): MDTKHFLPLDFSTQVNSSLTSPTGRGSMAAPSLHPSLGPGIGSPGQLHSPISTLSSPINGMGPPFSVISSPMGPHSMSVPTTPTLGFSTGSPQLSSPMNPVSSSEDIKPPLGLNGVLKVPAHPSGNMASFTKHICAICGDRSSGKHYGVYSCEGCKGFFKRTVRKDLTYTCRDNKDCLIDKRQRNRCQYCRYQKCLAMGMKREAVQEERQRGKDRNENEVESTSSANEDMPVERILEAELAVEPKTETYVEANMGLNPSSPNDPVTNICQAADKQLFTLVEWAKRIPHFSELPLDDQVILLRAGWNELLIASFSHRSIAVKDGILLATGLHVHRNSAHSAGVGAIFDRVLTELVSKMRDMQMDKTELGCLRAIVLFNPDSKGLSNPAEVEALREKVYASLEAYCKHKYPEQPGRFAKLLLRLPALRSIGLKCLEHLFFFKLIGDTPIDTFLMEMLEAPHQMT

Take `O=c1c(O)c(-c2ccc(O)cc2)oc2cc(O)cc(O)c12`: the result in assay [1] and in assay [6] was inactive. Also, the activation in assay [2] is -2.66% (inactive) and -3.79% (inactive). The max response is -17.2% and 39.5% in [3]; 23% in assay [5]. The Potency result in assay [4] is “inactive”. For the same compound, the activity change % (negative = inhibition) in [7] is 0.335% (inactive) and 4.17% (inactive).
For the compound `CCCCC1C(=O)N(c2ccccc2)N(c2ccccc2)C1=O`, the Potency result in assay [8], in [10], in assay [4], in assay [14] and in assay [15] was “inactive” in each case. Also, the outcome in assay [9], in [1], in assay [11] and in assay [6] was inactive. Besides, the activation in assay [2] is -0.201% (inactive) and -2.53% (inactive). For the same compound, the max response is 4.5% and 6.7% in assay [5]; 1.64% and -10.6% in [12]; 0.963% (inactive) and -0.138% (inactive) in assay [13]. Further, the activity change % (negative = inhibition) in [7] is 6.78% (inactive).
`CC(=O)c1ccc(S(=O)(=O)NC(=O)NC2CCCCC2)cc1`: the Potency result in [8], in assay [10], in assay [4], in [14] and in assay [15] was “inactive” each time. Moreover, the outcome in [9], in assay [17], in [1], in assay [11], in [18] and in [19] was inactive. The result in [6] was inactive. Further, the activation in assay [16] is -0.897% (inactive) and 2.97% (inactive); in assay [2] it was 9.83% (inactive) and -7.15% (inactive). Besides, the max response in assay [3] is 3.83% and 9.27%; in [5], 0.432% and 9.79%; in [12], -6.48% and 24.9%; in [13], -4.66% (inactive) and -24.2% (inactive). Also, the activity change % (negative = inhibition) in [7] was -3.97% (inactive) and -18% (inactive).
As to `CC/C(=C(\c1ccccc1)c1ccc(OCCN(C)C)cc1)c1ccccc1`, in assay [2], the activation is 5.77% (inactive) and -2.85% (inactive). In addition, the Potency result in [10], in [4] and in assay [15] was “inactive” throughout.
Regarding `CC[C@]1(O)C[C@@H]2CN(CCc3c([nH]c4ccccc34)[C@@](C(=O)OC)(c3cc4c(cc3OC)N(C)[C@H]3[C@@](O)(C(=O)OC)[C@H](OC(C)=O)[C@]5(CC)C=CCN6CC[C@]43[C@@H]65)C2)C1`, in assay [14], the Potency entry is “inactive”.
As for `O=C(CCCCCCC(=O)Nc1ccccc1)NO`, the Potency result in [14] and in assay [15] was “inactive” each time.
For `CC1(C)CCC2=C(O1)c1ccccc1C(=O)C2=O`, the Potency in assay [20] is 14.1 µM (active).
